Reference: PubChem BioAssay AID687001 (Broad Institute, 2013)
Entries with a potency or affinity are not part of this list. Activity calls are given as the source filed them.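 How the source made its calls: active means signal-lowering compounds whose fitted half-maximal concentration is at or below twice the top tested dose in every run; inconclusive means runs disagree, flat 30 to 70% inhibition, or poor curve fit; inactive means the rest.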

Molecular target: Protein S100-A4 (Homo sapiens) (UniProt P26447)
Sequence (P26447 whole entry, looked up): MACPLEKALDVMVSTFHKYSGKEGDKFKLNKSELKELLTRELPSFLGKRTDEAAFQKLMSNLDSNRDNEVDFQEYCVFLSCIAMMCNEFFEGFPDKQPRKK
Assay: human S100A4 peptide interaction inhibition curves – biochemical, fluorescence polarization, cherry-picked hits, dose response (AID 687001)
Settings: FP, S100A4/TAMRA-myosin IIA peptide binding; series mostly up to 11 µM

outcome, inactive:
C=CCNC(=O)/C(C#N)=C/c1c(N(Cc2ccccc2)Cc2ccccc2)nc2ccccn2c1=O
Cc1noc(C)c1S(=O)(=O)N(C)C[C@@H]1OCCCC[C@H](C)Oc2ccc(NC(=O)C3CCCCC3)cc2C(=O)N([C@H](C)CO)C[C@H]1C
C[C@@H]1CN([C@H](C)CO)C(=O)c2cc(C3=CCCC3)cnc2O[C@@H]1CN(C)Cc1ccc(F)cc1
CN1CCc2c(sc(NC(=O)C3COc4ccccc4O3)c2C(N)=O)C1 (stereo not drawn)
Cc1nc(Nc2cccc(O)c2)c2oc3ccccc3c2n1
C[C@H](CO)N1C[C@H](C)[C@H](CN(C)C)Oc2ccc(NS(=O)(=O)c3ccccc3)cc2CC1=O
Cc1ccc(NS(=O)(=O)c2ccc(-c3coc(C)n3)cc2)c(C)c1
COc1cccc(-c2ccc3n(c2=O)C[C@H]2[C@H](CO)[C@@H](C(=O)N4CCOCC4)N[C@@H]32)c1
CN(C)Cc1cn(CC[C@H]2CC[C@H](NC(=O)Cc3cccnc3)[C@H](CO)O2)nn1
CCCC(=O)Nc1ccc2c(c1)OC[C@@H](C)N(C(=O)c1cnccn1)C[C@@H](C)[C@H](OC)CN(C)C2=O
CCCNC(=O)N1C[C@H](O)COC[C@@H]2O[C@H](CC(=O)N[C@H]3CCN(Cc4ccccc4)C3)CC[C@H]21
COc1ccccc1NC(=O)N[C@H]1CC[C@H](CCNS(=O)(=O)c2ccc(Cl)cc2)O[C@H]1CO
COc1ccc2c3c(n(C)c2c1)[C@@H](CO)N(C(=O)Nc1ccc(F)cc1)CC31CCN(C)CC1
